Laboratory results: PubChem BioAssay (Tox21)
Several values for one entry are separate records, joined by “and”; a condition that tells them apart may be missing. Equal entries are not always repeated. Inconclusive results are not listed. Entries that show only a call come without a potency. Some compounds were tested as several samples or in several runs, with calls that do not always agree. Activity calls are given as the source filed them. Calls come from the whole dose curve; as a rule, active = well fitted curve in the direction sought with a large enough effect in the repeat runs; inconclusive = weak or mixed curves; inactive = no such curve, though single readings can be large; an effect the other way counts as inactive or inconclusive.

experiment: qHTS assay to identify small molecule antagonists of the glucocorticoid receptor (GR) signaling pathway - cell viability counter screen (AID 720693); conditions: GR-bla HeLa viability, CellTiter-Glo luminescence, 18 h, with 5 nM dexamethasone present; series mostly up to 58.5 µM; note: nearly all actives have a fitted effect of over 55% in size

Row | Compound | outcome
1 | CCOC(=O)c1ccccc1C(=O)OCC | inactive
2 | O=C(O)c1ccccn1 | inactive
3 | CC(C)(C)OOC(=O)c1ccccc1 | inactive
4 | O=[N+]([O-])c1ccc(Oc2ccc(Cl)cc2Cl)cc1 | inactive
5 | CN=C=S | inactive
6 | CN(C)CCO | inactive
7 | Cc1cc(-c2cc(C)c(N)c(C)c2)cc(C)c1N | inactive
8 | Nc1ccccc1C(=O)O | inactive

experiment: qHTS assay for identifying genotoxic compounds that show differential cytotoxicity against isogenic chicken DT40 cell lines with known DNA damage response pathways - Rev3 mutant cell line (AID 743014); conditions: chicken DT40 Rev3-/- viability, CellTiter-Glo, 40 h; series mostly up to 68.4 µM; note: nearly all actives have a fitted effect of over 55% in size; note: potency is the fitted concentration of half-maximal effect

Row | Compound | Potency
9 | CCCCOC(=O)c1ccccc1C(=O)OCCCC | inactive
10 | CCC12COCN1COC2 | inactive
11 | CN(N=O)c1ccccc1 | inactive
12 | ClCCBr | inactive
13 | CCOP(=S)(OCC)Oc1cnc2ccccc2n1 | 27.3 µM (active)
14 | Clc1ccc(Cl)cc1 | inactive
15 | Cc1ccccc1O | inactive
16 | C#CC(C)(C)NC(=O)c1cc(Cl)cc(Cl)c1 | 68.6 µM (active)
17 | CC(C)C1(C)N=C(c2nc3ccccc3cc2C(=O)O)NC1=O (stereo unspecified) | inactive
18 | Nc1c(Cl)c(Cl)nc(C(=O)O)c1Cl | inactive
19 | Nc1ccc(Oc2ccc(N)cc2)cc1 | inactive
20 | c1ccc(OP(Oc2ccccc2)Oc2ccccc2)cc1 | inactive
21 | Cn1cc(-c2ccccc2)c(=O)c(-c2cccc(C(F)(F)F)c2)c1 | inactive
22 | CC(C)(Cl)Cl | inactive
23 | COP(N)(=O)SC (stereo unspecified) | inactive
24 | CCC[CH2][Sn]([Cl])([Cl])[Cl] | inactive
25 | CCN(CC)CCO | inactive

Row | Compound | Potency
26 | CCCC1COC(Cn2cncn2)(c2ccc(Cl)cc2Cl)O1 (stereo unspecified) | 27.8 µM (active) and 19.3 µM (active)
27 | Clc1ccccc1Cl | inactive
28 | CCC(C)(CC)c1cc(NC(=O)c2c(OC)cccc2OC)on1 | 66 µM (active)
29 | CON(C)C(=O)Nc1ccc(Cl)c(Cl)c1 | inactive
30 | CC(C)N1C(=O)c2ccccc2NS1(=O)=O | inactive
31 | COc1ccc2c3c1O[C@H]1[C@@H](O)C=C[C@H]4[C@@H](C2)N(C)CC[C@@]341 | inactive
32 | O=c1[nH]c2ccccc2c(=O)o1 | inactive
33 | CCCCCCCCCCCC#N | inactive
34 | CCOC(=O)c1ccccc1C(=O)OCC | inactive
35 | O=C(O)c1ccccn1 | inactive
36 | CC(C)(C)OOC(=O)c1ccccc1 | inactive
37 | O=[N+]([O-])c1ccc(Oc2ccc(Cl)cc2Cl)cc1 | inactive and 61.1 µM (active)
38 | CN=C=S | inactive
39 | CN(C)CCO | inactive
40 | Cc1cc(-c2cc(C)c(N)c(C)c2)cc(C)c1N | inactive
41 | Nc1ccccc1C(=O)O | inactive

experiment: qHTS assay for identifying genotoxic compounds that show differential cytotoxicity against isogenic chicken DT40 cell lines with known DNA damage response pathways - Rad54/Ku70 mutant cell line (AID 743015); conditions: DT40 Rad54/Ku70 mutant viability, CellTiter-Glo, 40 h; series mostly up to 66.8 µM; note: nearly all actives have a fitted effect of over 60% in size; note: potency is the fitted concentration of half-maximal effect

Row | Compound | Potency
42 | CCCCOC(=O)c1ccccc1C(=O)OCCCC | inactive
43 | CCC12COCN1COC2 | inactive
44 | CN(N=O)c1ccccc1 | inactive
45 | ClCCBr | inactive
46 | CCOP(=S)(OCC)Oc1cnc2ccccc2n1 | 27.3 µM (active)
47 | Clc1ccc(Cl)cc1 | inactive
48 | Cc1ccccc1O | inactive
49 | C#CC(C)(C)NC(=O)c1cc(Cl)cc(Cl)c1 | inactive
50 | CC(C)C1(C)N=C(c2nc3ccccc3cc2C(=O)O)NC1=O (stereo unspecified) | inactive
51 | Nc1c(Cl)c(Cl)nc(C(=O)O)c1Cl | inactive
52 | c1ccc(OP(Oc2ccccc2)Oc2ccccc2)cc1 | inactive
53 | Cn1cc(-c2ccccc2)c(=O)c(-c2cccc(C(F)(F)F)c2)c1 | 61.1 µM (active)
54 | CCOP(=S)(OCC)SCCSCC | inactive
55 | CC(C)(Cl)Cl | inactive
56 | COP(N)(=O)SC (stereo unspecified) | inactive
57 | CCC[CH2][Sn]([Cl])([Cl])[Cl] | inactive
58 | CCN(CC)CCO | inactive

Row | Compound | Potency
59 | CCCC1COC(Cn2cncn2)(c2ccc(Cl)cc2Cl)O1 (stereo unspecified) | 55.5 µM (active) and 17.2 µM (active)
60 | Clc1ccccc1Cl | inactive
61 | CCC(C)(CC)c1cc(NC(=O)c2c(OC)cccc2OC)on1 | 46.7 µM (active)
62 | CON(C)C(=O)Nc1ccc(Cl)c(Cl)c1 | inactive and 54.5 µM (active)
63 | CC(C)N1C(=O)c2ccccc2NS1(=O)=O | inactive
64 | COc1ccc2c3c1O[C@H]1[C@@H](O)C=C[C@H]4[C@@H](C2)N(C)CC[C@@]341 | inactive
65 | O=c1[nH]c2ccccc2c(=O)o1 | inactive
66 | CCCCCCCCCCCC#N | inactive
67 | Cc1ccc(N)cc1N | 17.2 µM (active)
68 | CCOC(=O)c1ccccc1C(=O)OCC | inactive
69 | O=C(O)c1ccccn1 | inactive
70 | CC(C)(C)OOC(=O)c1ccccc1 | inactive
71 | O=[N+]([O-])c1ccc(Oc2ccc(Cl)cc2Cl)cc1 | 61.1 µM (active)
72 | CN=C=S | inactive
73 | CN(C)CCO | inactive
74 | Cc1cc(-c2cc(C)c(N)c(C)c2)cc(C)c1N | inactive
75 | Nc1ccccc1C(=O)O | inactive

experiment: qHTS assay to identify small molecule antagonists of the androgen receptor (AR) signaling pathway - cell viability counter screen (AID 743033; note: nearly all actives have a fitted effect of over 45% in size); conditions: AR-bla HEK293 viability, CellTiter-Glo luminescence, 16 h; series mostly up to 58.5 µM

Row | Compound | outcome
76 | CCCCOC(=O)c1ccccc1C(=O)OCCCC | inactive
77 | CCC12COCN1COC2 | inactive
78 | CN(N=O)c1ccccc1 | inactive
79 | [O-][Cl+2]([O-])O | inactive
80 | ClCCBr | inactive
81 | CCOP(=S)(OCC)Oc1cnc2ccccc2n1 | inactive
82 | Clc1ccc(Cl)cc1 | inactive
83 | Cc1ccccc1O | inactive
84 | C#CC(C)(C)NC(=O)c1cc(Cl)cc(Cl)c1 | inactive
85 | CC(C)C1(C)N=C(c2nc3ccccc3cc2C(=O)O)NC1=O (stereo unspecified) | inactive
86 | Nc1c(Cl)c(Cl)nc(C(=O)O)c1Cl | inactive
87 | Nc1ccc(Oc2ccc(N)cc2)cc1 | inactive
88 | c1ccc(OP(Oc2ccccc2)Oc2ccccc2)cc1 | inactive
89 | Cn1cc(-c2ccccc2)c(=O)c(-c2cccc(C(F)(F)F)c2)c1 | inactive
90 | CCOP(=S)(OCC)SCCSCC | inactive
91 | CC(C)(Cl)Cl | inactive
92 | COP(N)(=O)SC (stereo unspecified) | inactive
93 | CCC[CH2][Sn]([Cl])([Cl])[Cl] | inactive

Row | Compound | outcome
94 | CCN(CC)CCO | inactive
95 | C=CC(N)=O | inactive
96 | Clc1ccccc1Cl | inactive
97 | CCC(C)(CC)c1cc(NC(=O)c2c(OC)cccc2OC)on1 | inactive
98 | CON(C)C(=O)Nc1ccc(Cl)c(Cl)c1 | inactive
99 | CC(C)N1C(=O)c2ccccc2NS1(=O)=O | inactive
100 | COc1ccc2c3c1O[C@H]1[C@@H](O)C=C[C@H]4[C@@H](C2)N(C)CC[C@@]341 | inactive
101 | O=c1[nH]c2ccccc2c(=O)o1 | inactive
102 | CCCCCCCCCCCC#N | inactive
103 | Cc1ccc(N)cc1N | inactive
104 | CCOC(=O)c1ccccc1C(=O)OCC | inactive
105 | O=C(O)c1ccccn1 | inactive
106 | CC(C)(C)OOC(=O)c1ccccc1 | inactive
107 | O=[N+]([O-])c1ccc(Oc2ccc(Cl)cc2Cl)cc1 | inactive
108 | CN=C=S | inactive
109 | CN(C)CCO | inactive
110 | Cc1cc(-c2cc(C)c(N)c(C)c2)cc(C)c1N | inactive
111 | Nc1ccccc1C(=O)O | inactive
